According to PubChem BioAssay (NCI):
This is part of a sample that, as a whole, favours compounds with a hit. Of some 83,000 tested, about 20% had one in any assay.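 Plates (96-well) were seeded with cells, treated with compound at one concentration, and incubated for 48 hours before percent growth was determined.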 Values without a mark were called inactive. The source made the active and inactive calls. The calls were made as follows: active = growth percent below 10; inactive = the rest.

System: HL-60(TB) leukemia
Assay: NCI-60 one-dose screen, 48 h (100 = growth as untreated, 0 = no growth, -100 = all killed)
Settings: 10 µM unless noted

SMILES	growth
c1cc(-c2nnc(SSc3ncnc4nc[nH]c34)o2)ccn1	18%
CC1OC(n2c3ccccc3c3c4c(c5c6ccccc6[nH]c5c32)C(=O)N(CCN2CCCC2)C4=O)CC(O)C1O (stereo not given)	44.2%
CCOC(=O)Nc1cc2c(c(N)n1)N=C(c1ccccc1)CO2	-0.963% (active)
CCCCCCNC(=O)Oc1ccc(/C(=C(/C)Cc2ccc(OC)cc2)c2ccc(OCCN(C)C)cc2)cc1	47.4%
Nc1ncnc2c1c(-c1cccc(OCc3ccccc3)c1)cn2C1CC(CN2CCC2)C1 (stereo not given)	-51.5% (active)
C[C@@H]1C[C@H]2C(=O)O[C@@H](C)[C@H](NC(=O)[C@H](Cc3cc(F)cc(F)c3)NC(=O)Nc3ccc(C4CC4)cc3F)C(=O)N3CCC[C@H]3C(=O)N3CCCC[C@H]3C(=O)N[C@@H](C)C(=O)N2C1	20.9%
CO[C@H]1C[C@@H]2CC[C@@H](C)[C@@](O)(O2)C(=O)C(=O)N2CCCC[C@H]2C(=O)O[C@H]([C@H](C)C[C@@H]2CC[C@@H](OCCO)[C@H](OC)C2)CC(=O)[C@H](C)/C=C(\C)[C@@H](O)[C@H](OC)C(=O)[C@H](C)C[C@H](C)\C=C/C=C/C=C/1C	75.7%
O=C(CN1CCN(c2cc3c(cc2F)c(=O)c(C(=O)O)cn3C2CC2)CC1)Nc1ccc(C(=O)/C=C/c2ccc(Cl)cc2)cc1	134%
Cn1cc(-c2csc(-c3cn(CCOC(N)=O)c4ccccc34)n2)c2cccnc21	86.9%
COc1ccc2c(c1)C(=O)/C(=C/c1cccnc1)CC2	99.5%
O=[N+]([O-])c1ccc2nc3c4ccccc4c4ccccc4c3nc2c1	77.2%
COc1ccc(-c2cnc(-c3ccc(Cl)cc3)[nH]2)cc1OC	91.2%
C[C@@H]1CCCCCCCCC[C@H](O)C(=O)C[C@@H](SC[C@@H](O)C(=O)O)C(=O)O1	86.8%
COc1cc(/C=C2\C(=O)N(CCOc3cc(O)c4c(=O)cc(-c5ccccc5)oc4c3)c3ccccc32)cc(OC)c1O	-9.06% (active)
CC(C)=CCc1cc(O)c(O)c2oc3cc(O)cc(O)c3c(=O)c12	103%
C/C(=N\NC(=O)Cn1c(-c2ccc(S(C)(=O)=O)cc2)nc2ccccc21)c1ccc(Cl)cc1	74.8%
Cc1cc2nc3c4ccccc4n(CCN(C)C)c3nc2cc1C	8.35% (active)
FC(F)(F)c1nn[nH]n1	102%

SMILES	growth
Cc1cn2c(/C=C3/C(=O)Nc4c3ccc3ccccc43)c(C(F)(F)F)nc2s1	1.47% (active)
O=C1CCCCC1(c1ccccc1)c1ccccc1	106%
COc1ccc2c(c1OC)OCC(CN(C)C)C2=O (stereo not given)	40.1%
O=C(Nc1ccc(F)cc1)Nc1ccc(Cl)c([N+](=O)[O-])c1	-15.6% (active)
NC(=O)NN=C(C1CC1)C1CC1	62.2%
Cn1cnc([N+](=O)[O-])c1S(=O)(=O)Oc1ccccc1	54.3%
C=CCOc1cccc(/C=C2\SC(=Nc3ccc(O)cc3)NC2=O)c1	-16.8% (active)
CN(C)CCN(Cc1ccccc1)c1ccccc1	86.6%
COc1ccc(/C(C)=C(\c2ccc(Cl)cc2)c2ccc(OCCN3CCCC3)cc2)cc1	37.9%
CC(C)NCC(O)COc1ccc(CCOCC2CC2)cc1 (stereo not given)	92.8%
CCC(CC)NCC(C)(C)O	97.7%
C=C1C(=O)O[C@H]2[C@H]1CC/C(COC(=O)CCCCCCCC(=O)OC/C1=C/CC[C@@]3(C)O[C@H]3[C@H]3OC(=O)C(=C)[C@@H]3CC1)=C\CC[C@@]1(C)O[C@@H]21	-18.3% (active)
COc1ccc(/C=C/C(=O)c2ccc(B(O)O)cc2)cc1O	37.7%
CCN1/C(=C/C=C/C=C/c2sc3ccccc3[n+]2CC)Sc2ccccc21	-58.4% (active)
CCC1NC(=O)C(NC(=O)c2ncccc2O)C(C)OC(=O)C(c2ccccc2)NC(=O)C2CC(=O)CCN2C(=O)C(Cc2ccc(N(C)C)cc2)N(C)C(=O)C2CCCN2C1=O (stereo not given) (tested in a mixture with another compound)	42.5%
CC(=O)N(CC(O)CO)c1c(I)c(C(=O)NCCO)c(I)c(C(=O)NCC(O)CO)c1I (stereo not given)	92.2%
COc1cc(-c2nn(-c3ccc(C)cc3)cc2C(=O)O)ccc1O	82.2%
